Nine compounds from PubChem BioAssay (NCI) can be followed below.

What all share (test): NCI-60 one-dose screen, 48 h (100 = growth as untreated, 0 = no growth, -100 = all killed)
Experiment [1] concerns HCT-15 colon. As to conditions: 10 µM unless noted.
For experiment [2], the system named is HT29 colon. As to conditions: 10 µM unless noted.
The subject of experiment [3] is SNB-75 CNS. The note with it: 10 µM unless noted.
Experiment [4] relates to SNB-19 CNS. As to conditions: 10 µM unless noted.
Experiment [5] relates to U251 CNS. As to conditions: 10 µM unless noted.
The test system of experiment [6] is PC-3 prostate. The note with it: 10 µM unless noted.
Experiment [7] deals with UACC-62 melanoma. As to conditions: 10 µM unless noted.
In experiment [8] the test system is LOX IMVI melanoma. The note with it: 10 µM unless noted.
The test system of experiment [9] is SK-MEL-28 melanoma. As to conditions: 10 µM unless noted.
Experiment [10] deals with SK-MEL-2 melanoma. The note with it: 10 µM unless noted.
The subject of experiment [11] is SN12C renal. The note with it: 10 µM unless noted.
Experiment [12] has as its system UO-31 renal. The note with it: 10 µM unless noted.
Experiment [13] concerns TK-10 renal. As to conditions: 10 µM unless noted.
For experiment [14], the system named is CAKI-1 renal. The note with it: 10 µM.
Experiment [15] relates to A498 renal. As to conditions: 10 µM unless noted.
The test system of experiment [16] is CCRF-CEM leukemia. The note with it: 10 µM unless noted.
The test system of experiment [17] is MOLT-4 leukemia. The note with it: 10 µM unless noted.
The test system of experiment [18] is EKVX NSCLC. As to conditions: 10 µM unless noted.
Experiment [19] deals with ACHN renal. As to conditions: 10 µM unless noted.
Experiment [20] has as its system SK-MEL-5 melanoma. The note with it: 10 µM unless noted.

SMILES strings stand for the structures. This is part of a sample that, as a whole, favours compounds with a hit. Of some 83,000 tested, about 20% had one in any assay.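 Each cell line was grown in a 96-well plate and treated with one concentration of compound for 48 hours. Values below 10 were considered active.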 A number with no mark means an inactive call. The source made the active and inactive calls.

On to `CCN1C(=O)N(CC)C2SC(N/N=C/c3cccs3)=NC21` (configuration not stated), for which the growth in experiment [1] is 14.8%; in experiment [2], 1.59% (active); in [3], 50.6%; in [4] it was 25.9%; in experiment [5] it was 10.2%; in [6], 28.4%. Besides, the growth was 36.7% in [7]; 8.77% (active) in [8]; 54.2% in experiment [9]; 13.5% in experiment [10]; 29.9% in experiment [11]; 53.4% in [12]. Moreover, the growth in [13] is 84.5%; in experiment [14], 27.1%; in [15], -23% (active); in [16], 17.8%; in [17], 13.3%.

`CS(=O)(=O)c1nccc(-c2c(-c3ccc(F)c(OCc4ccccc4)c3)nc3sccn23)n1`: the growth in experiment [1] was 79.1%; in [2], 103%; in [3], 103%; in experiment [4], 96.7%; in experiment [5], 107%; in experiment [6], -11.3% (active). The growth is 87% in experiment [7]; 44.6% in experiment [8]; 85.9% in experiment [9]; 87.6% in experiment [18]; 97.5% in experiment [11]; 86% in experiment [12]. Besides, the growth in [13] was 101%; in experiment [19] it was 93.4%; in [14], 93.6%; in [15] it was 80.3%; in experiment [16], 54.7%; in experiment [17], 74%.

For the compound `CCN1C(=O)N(CC)C2SC(N/N=C/c3ccc(F)cc3)=NC21` (configuration not stated), the growth is 14.9% in experiment [1]; 3.77% (active) in experiment [2]; 38.2% in experiment [3]; 28.1% in experiment [4]; 15% in experiment [5]; 30.3% in [6]. Moreover, the growth was 33.6% in experiment [7]; 14.1% in [8]; 58.9% in [9]; 17.2% in experiment [10]; 33.6% in experiment [11]; 50.3% in experiment [12]. Besides, the growth in [19] was 37.3%; in experiment [14], 31.7%; in experiment [15] it was -22.4% (active); in experiment [16], 23.2%; in experiment [17], 23.8%.

Take `O=C1Nc2ccc(Br)cc2/C1=N\c1nnc(-c2ccc(Cl)cc2)o1`: the growth is 24.2% in experiment [1]; 32.5% in [2]; 46.8% in experiment [3]; 72% in [4]; 60.5% in [5]; 80.1% in experiment [6]. The growth in [7] was 60.1%; in experiment [9] it was 70.8%; in experiment [10] it was 87.6%; in experiment [18], 72.5%; in [11] it was 85.7%; in [12] it was 62.3%. Further, the growth in experiment [13] was 187%; in [19] it was 74.9%; in [14] it was 59%; in experiment [15], 69.4%; in experiment [16], 35.7%; in [17], 36.6%.

With `O=C1NC(=O)c2c1c1c3ccccc3ccc1c1[nH]c3ccccc3c21`, the growth in [1] is 13.4%; in [2], 13.4%; in experiment [3], -7.05% (active); in experiment [4] it was 3.4% (active); in experiment [5] it was 11.1%; in experiment [6] it was 1.07% (active). The growth in experiment [20] was -18.1% (active); in experiment [7] it was 15.2%; in [9] it was 18.9%; in experiment [10], -12.5% (active); in experiment [18], 11.1%; in experiment [11], 17.3%. For the same compound, the growth in experiment [12] was -4.64% (active); in experiment [13] it was -4.05% (active); in experiment [14] it was 4.16% (active); in [15], -36.3% (active); in experiment [16] it was 9.91% (active); in experiment [17] it was 3.16% (active).

On to `N#C/C(=C\c1ccc(N2CCCCC2)cc1)C(=O)Nc1sc2c(c1C#N)CCC2`, for which the growth in experiment [1] was 95%; in experiment [2], 98.8%; in [3], 86.8%; in [4], 99.2%; in [5], 96.8%; in [6], 91.5%. For the same compound, the growth was 90.2% in experiment [7]; 89.8% in experiment [8]; 95.2% in [9]; 98.4% in experiment [18]; 88.9% in experiment [11]; 91.2% in [12]. The growth was 108% in experiment [13]; 72.5% in experiment [19]; 84.8% in experiment [14]; -4.06% (active) in experiment [16]; 104% in experiment [17].

With `COc1ccc2c(C3=C(c4c[nH]c5ccccc45)C(=O)N(O)C3=O)coc2c1`, the growth in experiment [1] was 92.2%; in experiment [2], 95.4%; in experiment [3] it was 105%; in experiment [4], 95.1%; in [5] it was 98%; in experiment [6], 81.2%. The growth in [7] was 80.4%; in experiment [8] it was 52.2%; in [9], 110%; in [18] it was 77%; in [11], 101%; in [12], 58.2%. The growth in [13] is 144%; in experiment [19] it was 94.2%; in [14] it was 90.2%; in experiment [15] it was 85%; in experiment [16], 26.9%.

In the case of `N/C(=N\OC(=O)CSc1nc2ccccc2s1)c1ccc2ccccc2c1`, the growth was 101% in experiment [1]; 103% in experiment [2]; 86.7% in [3]; 99.9% in experiment [4]; 96.4% in experiment [5]; 93.6% in experiment [6]. Also, the growth in [7] was 91.4%; in experiment [8], 99.8%; in [9], 106%; in experiment [10], 102%; in [18] it was 91.8%; in experiment [11] it was 95.2%. Also, the growth is 78.6% in experiment [12]; 118% in experiment [13]; 91% in [19]; 85.8% in experiment [14]; 101% in [16]; 99.2% in experiment [17].

`C#C[C@]1(O)CC[C@H]2[C@@H]3CC=C4c5sc(Nc6nc(C)cc(OC)n6)nc5CC[C@]4(C)[C@H]3CC[C@@]21C`: the growth in experiment [1] is 35.3%; in [2], 60.8%; in experiment [3], -10.8% (active); in [4], 55%; in [5] it was 34.2%; in [6] it was 27.5%. Also, the growth in experiment [20] is 17.9%; in experiment [7], 0.98% (active); in experiment [9] it was 21.1%; in experiment [10], 58.2%; in [18] it was 41.8%; in experiment [11], 73%. The growth in experiment [12] was -1.87% (active); in experiment [13], 121%; in experiment [14] it was 19.2%; in [15], 18.7%; in experiment [17], 7.93% (active).
